This is an account of results in PubChem BioAssay (EPA / NIEHS).

Results filed as inconclusive are left out. Some compounds were tested as several samples or in several runs, with calls that do not always agree. Activity calls are given as the source filed them. Rule for the calls, unless noted: active = hit-call score of the fitted dose curve at least 0.9, where 1 is the maximum; inconclusive = response in the unintended direction; inactive = score below 0.9.

In assay [1] the target is bovine Estrogen Receptor (ER), ESR1 (gene 407238) (UniProt P49884). Nature of the assay: NVS_NR_bER: NovaScreen (NVS) Nuclear Receptor Binding Assay for bovine Estrogen Receptor (ER) (AID 2283345).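 Note: actives lower the bound radioligand count which means they displace the ER ligand.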 A digest of the protocol: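 Cell-free radioligand binding with receptor from bovine uterine membranes, read by scintillation counting 18 h after dosing. Loss of specific binding was scored against DMSO; primary screen at 25 uM in duplicate, actives then run as concentration series.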
Sequence of bovine Estrogen Receptor (ER), ESR1 (gene 407238) (P49884 whole entry, looked up): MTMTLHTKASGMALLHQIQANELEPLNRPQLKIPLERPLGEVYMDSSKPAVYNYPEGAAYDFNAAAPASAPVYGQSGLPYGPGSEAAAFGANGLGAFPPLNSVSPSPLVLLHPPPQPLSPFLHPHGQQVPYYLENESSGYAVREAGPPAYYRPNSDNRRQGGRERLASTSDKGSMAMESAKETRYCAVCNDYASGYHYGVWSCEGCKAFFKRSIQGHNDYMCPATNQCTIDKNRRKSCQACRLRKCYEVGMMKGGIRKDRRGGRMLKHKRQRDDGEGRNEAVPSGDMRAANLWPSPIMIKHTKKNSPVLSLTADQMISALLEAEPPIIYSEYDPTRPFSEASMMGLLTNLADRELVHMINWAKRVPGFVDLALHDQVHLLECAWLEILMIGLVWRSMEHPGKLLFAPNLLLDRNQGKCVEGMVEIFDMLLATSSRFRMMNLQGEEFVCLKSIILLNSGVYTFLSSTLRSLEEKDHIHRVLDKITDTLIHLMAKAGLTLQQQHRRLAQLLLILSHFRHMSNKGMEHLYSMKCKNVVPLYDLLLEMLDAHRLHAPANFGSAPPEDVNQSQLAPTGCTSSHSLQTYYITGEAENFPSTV

In assay [2] the target is human Peripheral-type Benzodiazepine Receptor (PBR), TSPO (gene 706) (UniProt P30536). Description: NVS_MP_hPBR: NovaScreen (NVS) Membrane Protein Assay for human Peripheral-type Benzodiazepine Receptor (PBR) (AID 2283331).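 Note: hits reduce radioligand binding relative to DMSO baseline.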 A digest of the protocol:
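Cell-free radioligand displacement, human colonic membranes, 1 h exposure. Filter radiodetection read-out. Single-concentration duplicates (25 uM), then concentration-response for actives; DMSO negative control.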

For assay [3], the target named is rat Peripheral-type Benzodiazepine Receptor (PBR), Tspo (gene 24230) (UniProt P16257). Description: NVS_MP_rPBR: NovaScreen (NVS) Membrane Protein Assay for rat Peripheral-type Benzodiazepine Receptor (PBR) (AID 2283335). A digest of the protocol:
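Single-concentration duplicate screening at 25 uM preceded concentration-series retesting of actives. Binding of a specific radioligand to rat kidney membrane PBR was read by filtration radiodetection after 1 h, with plate-wise positive and negative controls.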

Assay [4] deals with NCBI gene 100848466. Nature of the assay: NVS_NR_bPR: NovaScreen (NVS) Nuclear Receptor Binding Assay for bovine Progextron Receptor (PR) (AID 2283343).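 For AC50: actives lower bound radioligand signal below DMSO meaning displacement of the label.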 A digest of the protocol:
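Scintillation counts of bound radioligand were read 18 hours after chemical addition to membranes extracted from bovine uterus. Displacement was scored as loss of signal relative to DMSO controls. Screening began at 25 uM in duplicate.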

Assay [5] addresses bovine Gamma-Aminobutyric Acid Type A Receptor Agonist (GABAR Agonist), GABRA1 (gene 780973) (UniProt P08219). Description: NVS_LGIC_bGABAR_Agonist: NovaScreen (NVS) Ligand-Gated Ion Channel Assay for bovine Gamma-Aminobutyric Acid Type A Receptor Agonist (GABAR Agonist) (AID 2283338). A digest of the protocol: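 Radioligand binding to bovine cerebellar membranes in agonist format, read by filter-based scintillation counting after 1 h. Primary screen in duplicate at 25 uM, with actives followed in concentration series. Gain of signal versus DMSO.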

The target of assay [6] is human Androgen Receptor (AR), AR (gene 367) (UniProt P10275). Description: NVS_NR_hAR: NovaScreen (NVS) Nuclear Receptor Binding Assay for human Androgen Receptor (AR) (AID 2283332). A digest of the protocol: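 LnCAP cell-free extract; radioligand displacement read by scintillation counting after 20 h. Primary screen single concentration 25 uM in duplicate, actives then run as concentration series; loss-of-signal fitted relative to DMSO baseline.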
Sequence of human Androgen Receptor (AR), AR (gene 367) (P10275 whole entry, looked up): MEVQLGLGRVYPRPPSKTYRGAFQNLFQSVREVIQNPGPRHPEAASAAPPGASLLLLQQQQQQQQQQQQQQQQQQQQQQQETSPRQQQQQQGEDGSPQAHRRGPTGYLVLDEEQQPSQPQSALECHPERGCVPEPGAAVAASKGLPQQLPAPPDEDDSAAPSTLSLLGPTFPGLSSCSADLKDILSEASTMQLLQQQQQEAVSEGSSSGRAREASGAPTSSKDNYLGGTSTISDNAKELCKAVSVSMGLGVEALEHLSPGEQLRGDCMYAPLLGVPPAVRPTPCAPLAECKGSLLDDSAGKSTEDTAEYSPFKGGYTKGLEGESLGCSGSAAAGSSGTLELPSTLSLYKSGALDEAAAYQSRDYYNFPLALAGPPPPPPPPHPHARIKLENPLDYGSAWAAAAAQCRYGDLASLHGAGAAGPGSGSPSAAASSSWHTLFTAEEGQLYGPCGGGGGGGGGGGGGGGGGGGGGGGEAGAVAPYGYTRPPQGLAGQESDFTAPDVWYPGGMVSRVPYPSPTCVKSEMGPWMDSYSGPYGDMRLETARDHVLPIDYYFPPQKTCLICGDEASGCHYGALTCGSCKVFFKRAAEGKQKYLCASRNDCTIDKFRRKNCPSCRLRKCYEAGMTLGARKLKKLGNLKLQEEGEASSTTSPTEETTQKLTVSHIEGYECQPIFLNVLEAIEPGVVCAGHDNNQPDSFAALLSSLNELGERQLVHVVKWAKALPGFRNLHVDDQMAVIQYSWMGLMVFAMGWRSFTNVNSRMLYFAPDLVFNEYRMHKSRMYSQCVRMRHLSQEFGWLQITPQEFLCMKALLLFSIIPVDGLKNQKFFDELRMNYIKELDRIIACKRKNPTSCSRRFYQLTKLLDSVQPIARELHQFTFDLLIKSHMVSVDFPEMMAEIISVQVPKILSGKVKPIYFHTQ

Assay [7] deals with human Constitutive Androstane Receptor (CAR), NR1I3 (gene 9970) (UniProt Q14994). Description: NVS_NR_hCAR_Antagonist: NovaScreen (NVS) Nuclear Receptor Binding Assay for human Constitutive Androstane Receptor Antagonism (CAR) (AID 2283344). A digest of the protocol: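 Single 25 uM duplicate primary screen, with concentration-series follow-up on actives. Cell-free binding format run in antagonist mode, TR-FRET signal taken 1 h post-dose; activity is signal loss relative to DMSO.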
Sequence of human Constitutive Androstane Receptor (CAR), NR1I3 (gene 9970) (Q14994 whole entry, looked up): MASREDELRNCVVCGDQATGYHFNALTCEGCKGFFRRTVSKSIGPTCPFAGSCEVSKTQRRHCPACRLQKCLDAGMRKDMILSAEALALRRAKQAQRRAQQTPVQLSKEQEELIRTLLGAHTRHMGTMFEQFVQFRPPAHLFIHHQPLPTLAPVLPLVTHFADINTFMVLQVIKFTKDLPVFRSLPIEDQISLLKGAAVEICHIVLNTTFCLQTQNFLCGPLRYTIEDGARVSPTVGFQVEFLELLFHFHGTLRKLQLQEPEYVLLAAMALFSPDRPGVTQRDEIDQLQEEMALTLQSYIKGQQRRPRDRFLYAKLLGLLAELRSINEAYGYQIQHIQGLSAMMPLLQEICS

The target in assay [8] is rat Glycine Receptor, Strychnine-sensitive (GlyRStrySens), Glra1 (gene 25674) (UniProt P07727). Nature of the assay: NVS_LGIC_rGlyRStrySens: NovaScreen (NVS) Ligand-Gated Ion Channel Assay for rat Glycine Receptor, Strychnine-sensitive (GlyRStrySens) (AID 2283341). A digest of the protocol:
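Radioligand displacement on rat spinal cord membranes, 1 hr, filter scintillation read-out. Single-concentration duplicate screen at 25 uM; chemicals meeting threshold (e.g., 30% inhibition) rerun in concentration-response up to 50 uM. Loss of binding fitted versus DMSO.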

Assay [9] addresses Voltage-gated inwardly rectifying potassium channel KCNH2 (Homo sapiens) (UniProt Q12809). Description: NVS_IC_hKhERGCh: NovaScreen (NVS) Ion Channel Assay for human Potassium Channel ERG (KhERGCh) (AID 2283333). A digest of the protocol:
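Membranes from CHO cells expressing human ERG; displacement of radioligand measured by filtration and scintillation after 0.75 h. Single-concentration duplicate screen at 25 uM, then concentration-response for actives; DMSO baseline.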

In assay [10] the target is Glutamate receptor ionotropic, kainate 1 (Rattus norvegicus) (UniProt P22756). Description: NVS_IC_rKAR: NovaScreen (NVS) Ion Channel Assay for rat Kainic Acid Receptors (KAR) (AID 2283334; active = hit-call score of the fitted dose curve at least 0.9, where 1 is the maximum; inactive = score below 0.9). A digest of the protocol:
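Rat forebrain membrane preparation incubated 1 h with radioligand and test chemical; bound signal read by filtration and scintillation. Single-concentration screen at 25 uM, then concentration series to 50 uM maximum.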

Assay [11] is described as follows: NVS_IC_rCaBTZCHL: NovaScreen (NVS) Ion Channel Assay for Calcium Channel, Type L, Benzothiazepine Site (CaBTZCHL) (AID 2283337). A digest of the protocol:
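Rat cortical membrane preparation, cell-free. Radioligand displaced by test chemical; 1.5 h incubation; filtration, scintillation count. DMSO = negative control/baseline. Primary: duplicate, 25 uM; secondary: concentration series.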

For assay [12], the system named is guinea pig Histamine Receptor (H2), gene 100729734. Nature of the assay: NVS_GPCR_gH2: NovaScreen (NVS) G Protein-Coupled Receptor Assay for guinea pig Histamine Receptor (H2) (AID 2283342). A digest of the protocol:
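Guinea pig striatal membrane preparation with specific radioligand; bound counts measured by filtration and scintillation 1 h post-dosing, DMSO as baseline. Chemicals passing a 25 uM duplicate screen were titrated to a 50 uM maximum.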

Assay [13] has as its target rat Glutamate, MK-801 Agonist Site (GluNMDA_MK801), Grin1 (gene 24408) (UniProt P35439). Description: NVS_LGIC_rGluNMDA_MK801_Agonist: NovaScreen (NVS) Ligand-Gated Ion Channel Assay for rat Glutamate, MK-801 Agonist Site (GluNMDA_MK801) (AID 2283340). A digest of the protocol:
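Rat forebrain membrane preparation; MK-801-site radioligand binding read by filtration and scintillation after 1.5 h. Single-point 25 uM duplicate screen, followed by singleton concentration series to 50 uM max; DMSO baseline.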

Sequence of human Peripheral-type Benzodiazepine Receptor (PBR), TSPO (gene 706) (P30536 whole entry, looked up): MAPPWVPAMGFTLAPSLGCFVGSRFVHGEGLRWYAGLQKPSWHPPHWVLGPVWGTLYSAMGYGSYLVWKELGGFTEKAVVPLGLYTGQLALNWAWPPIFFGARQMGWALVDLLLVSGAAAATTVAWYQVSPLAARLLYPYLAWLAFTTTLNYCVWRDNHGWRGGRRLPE
Sequence of bovine Gamma-Aminobutyric Acid Type A Receptor Agonist (GABAR Agonist), GABRA1 (gene 780973) (P08219 whole entry, looked up): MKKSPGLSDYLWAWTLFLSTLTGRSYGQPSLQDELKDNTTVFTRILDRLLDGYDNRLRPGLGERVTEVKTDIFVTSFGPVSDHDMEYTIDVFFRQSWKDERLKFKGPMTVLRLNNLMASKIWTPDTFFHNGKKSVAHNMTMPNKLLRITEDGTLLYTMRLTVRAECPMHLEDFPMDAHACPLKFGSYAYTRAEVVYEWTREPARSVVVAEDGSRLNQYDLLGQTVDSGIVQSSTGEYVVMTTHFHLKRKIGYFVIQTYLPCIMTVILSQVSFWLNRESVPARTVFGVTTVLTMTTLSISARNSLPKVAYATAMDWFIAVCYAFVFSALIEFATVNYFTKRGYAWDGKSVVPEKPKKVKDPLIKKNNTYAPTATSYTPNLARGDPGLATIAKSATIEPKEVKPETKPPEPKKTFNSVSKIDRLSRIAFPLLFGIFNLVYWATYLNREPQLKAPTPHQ
Sequence of rat Peripheral-type Benzodiazepine Receptor (PBR), Tspo (gene 24230) (P16257 whole entry, looked up): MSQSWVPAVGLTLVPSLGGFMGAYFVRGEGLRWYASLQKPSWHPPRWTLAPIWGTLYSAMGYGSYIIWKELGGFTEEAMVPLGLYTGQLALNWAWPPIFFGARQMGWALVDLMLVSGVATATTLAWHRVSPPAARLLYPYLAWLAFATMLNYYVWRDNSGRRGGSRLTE
Sequence of Voltage-gated inwardly rectifying potassium channel KCNH2 (Homo sapiens) (Q12809 whole entry, looked up): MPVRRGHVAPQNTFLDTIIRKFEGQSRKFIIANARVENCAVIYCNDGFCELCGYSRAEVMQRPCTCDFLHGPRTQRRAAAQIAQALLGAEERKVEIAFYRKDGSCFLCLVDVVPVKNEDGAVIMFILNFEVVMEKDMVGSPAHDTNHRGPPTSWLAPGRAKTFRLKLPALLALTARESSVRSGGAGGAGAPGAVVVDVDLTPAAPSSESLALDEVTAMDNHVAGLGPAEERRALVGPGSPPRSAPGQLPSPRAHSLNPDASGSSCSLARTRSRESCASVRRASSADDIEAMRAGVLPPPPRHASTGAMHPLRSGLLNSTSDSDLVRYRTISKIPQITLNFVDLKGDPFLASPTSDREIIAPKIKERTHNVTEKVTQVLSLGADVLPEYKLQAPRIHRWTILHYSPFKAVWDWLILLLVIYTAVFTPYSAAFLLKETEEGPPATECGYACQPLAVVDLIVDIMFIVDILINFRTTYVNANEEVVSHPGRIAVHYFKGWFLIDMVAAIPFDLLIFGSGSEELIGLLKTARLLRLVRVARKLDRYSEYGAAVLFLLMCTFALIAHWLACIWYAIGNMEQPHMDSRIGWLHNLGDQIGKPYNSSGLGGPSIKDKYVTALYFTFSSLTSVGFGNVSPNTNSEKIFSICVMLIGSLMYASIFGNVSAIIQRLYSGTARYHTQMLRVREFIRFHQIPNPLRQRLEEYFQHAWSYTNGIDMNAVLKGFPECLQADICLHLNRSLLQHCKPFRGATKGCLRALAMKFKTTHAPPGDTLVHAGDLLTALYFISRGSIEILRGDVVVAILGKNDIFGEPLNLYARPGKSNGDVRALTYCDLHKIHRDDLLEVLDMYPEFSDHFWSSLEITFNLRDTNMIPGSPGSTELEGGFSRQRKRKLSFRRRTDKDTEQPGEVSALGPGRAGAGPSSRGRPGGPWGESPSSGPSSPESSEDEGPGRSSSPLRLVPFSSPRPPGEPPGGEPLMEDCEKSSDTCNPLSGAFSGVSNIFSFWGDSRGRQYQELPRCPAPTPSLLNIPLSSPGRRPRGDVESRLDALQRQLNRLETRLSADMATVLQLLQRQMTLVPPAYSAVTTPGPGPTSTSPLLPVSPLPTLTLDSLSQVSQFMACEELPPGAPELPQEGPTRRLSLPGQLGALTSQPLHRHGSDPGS
Sequence of rat Glycine Receptor, Strychnine-sensitive (GlyRStrySens), Glra1 (gene 25674) (P07727 whole entry, looked up): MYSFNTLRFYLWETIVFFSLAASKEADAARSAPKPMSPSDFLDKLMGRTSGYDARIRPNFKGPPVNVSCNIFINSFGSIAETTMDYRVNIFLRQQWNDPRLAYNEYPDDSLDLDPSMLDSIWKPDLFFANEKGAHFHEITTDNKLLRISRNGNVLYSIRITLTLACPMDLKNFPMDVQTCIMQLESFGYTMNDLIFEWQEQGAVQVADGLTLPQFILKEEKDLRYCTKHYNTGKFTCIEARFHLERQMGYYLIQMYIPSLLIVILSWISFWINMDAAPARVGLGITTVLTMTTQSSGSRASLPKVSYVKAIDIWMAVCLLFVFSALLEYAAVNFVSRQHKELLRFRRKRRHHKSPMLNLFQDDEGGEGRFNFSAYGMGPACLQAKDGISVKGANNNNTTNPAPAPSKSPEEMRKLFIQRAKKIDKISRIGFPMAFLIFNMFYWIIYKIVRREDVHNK

Consider `Clc1ccccc1C(c1ccccc1)(c1ccccc1)n1ccnc1`, for which, in assay [1], the compound was called inactive.
As for `O=CCCCC=O`, the result in assay [1] was inactive.
For `CCCCCCCCOC(=O)c1cc(O)c(O)c(O)c1`, the figures for the AC50 in assay [2], in [3] and in assay [1] were 0.439 µM (active), 2.82 µM (active) and 36.7 µM (active), respectively. Moreover, the call in assay [4] was inactive.
With `Cc1ccc2oc(CN(Cc3ccccc3)C(=O)Nc3c(F)cc(F)cc3F)c(-c3ccc(Cl)cc3)c2c1`, the AC50 (in general, the midpoint of the concentration-response curve, whichever way the signal moves) in assay [2] is 2.6 µM (active); in assay [3] it was 4.2 µM (active). The call in [4] was inactive.
Consider `Cc1ccc(C(C)C)cc1`, for which the result in [5] was inactive.
With `CCCCOC(=O)CC(CC(=O)OCCCC)(OC(C)=O)C(=O)OCCCC`, the compound was called inactive in assay [2] and in assay [3].
With `CCCCCCCCCCCO`, the compound was called inactive in assay [1].
On to `Cc1cccc2ccccc12`, for which the outcome in [5] was inactive.
As to `CC(C)(c1cc(Br)c(O)c(Br)c1)c1cc(Br)c(O)c(Br)c1`, the AC50 in assay [5] is 44.4 µM (active). Also, the result in assay [1] was inactive.
Take `O=c1c(-c2ccc(O)cc2)coc2cc(O)cc(O)c12`: in [2], the half-maximal activity concentration (AC50) is 8.19 µM (active). In addition, the compound was classed as inactive in assay [6] and in [3].
As to `C[C@]12CC[C@@H]3c4ccc(O)cc4CC[C@H]3[C@@H]1CCC2=O`, the result in assay [1] was inactive.
For the compound `O=C(Nc1ccc(Cl)cc1)Nc1ccc(Cl)c(Cl)c1`, the result in assay [1] was inactive.
Take `CC(C)(C)c1csc(-c2cc3cc(OCc4ccccc4CC(=O)O)ccc3o2)n1`: the result in assay [7] was inactive.
For the compound `NC(=O)c1nc(-c2cccc(-c3cc(F)ccc3OCC(F)(F)C(F)(F)F)c2)n[nH]1`, the result in assay [2] was inactive. Further, the AC50 in assay [3] is 5.7 µM (active).
As to `O=C(O)Cc1cc(I)c(Oc2ccc(O)c(I)c2)c(I)c1`, the result in [8] was inactive.
Take `CCCOC(=O)c1cc(O)c(O)c(O)c1`: the compound was called inactive in [1].
With `CC[C@H](NC(=O)c1cc(F)ccc1NS(=O)(=O)c1cccc2cccnc12)c1ccccc1`, the AC50 was 0.246 µM (active) in [2] and 0.0869 µM (active) in assay [3]. In [1], the compound was called inactive.
`CCCCCCCCN(C)CCCCCCCC`: the outcome in [9], in assay [10], in assay [11] and in assay [1] was inactive. Also, the AC50 in assay [12] is 14.5 µM (active).
In the case of `C[C@]12CC[C@@H]3c4ccc(O)cc4CC[C@H]3[C@@H]1CC[C@H]2O`, in assay [4], the AC50 is 0.0988 µM (active).
For the compound `CN1C(=O)N(c2ccccc2Br)Cc2cnc(Nc3ccc4c(c3)OCC(CO)O4)nc21` (centres undefined), the AC50 in [1] is 0.447 µM (active).
Turning to `NCc1cccc(C2CCN(C(=O)c3ccc(C#Cc4ccccc4F)o3)CC2)c1`, the AC50 was 2.7 µM (active) in assay [2]; 6.03 µM (active) in [9]; 2.9 µM (active) in [11]; 39.9 µM (active) in assay [13]; 12 µM (active) in assay [12]. Besides, the compound was called inactive in [3] and in assay [8].
As to `CC(=O)N1CCN(c2ccc(OC[C@H]3CO[C@](Cn4ccnc4)(c4ccc(Cl)cc4Cl)O3)cc2)CC1`, the compound was classed as inactive in [7].
